Results taken from PubChem BioAssay AID1159580 (chemical genetic matrix, 2015).
Out of some 5,500 compounds screened, about 2,000 (36%) were called active. Roughly 18% stayed inconclusive and do not appear here. No stated cut-off is given here; in the data, active means normalized growth mostly below about 0.91 (no sharp cut-off); inconclusive means no clear call, values can overlap the other calls; inactive means mostly above about 0.92. Some of the results follow.

Assay: chemical genetic growth profiling, strain panel (AID 1159580);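 further: tested at 20 µM; growth read once vehicle control cultures reached saturation at 30 °C; 1 = growth at the plate median or of vehicle wells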
Details: S. cerevisiae deletion strains, growth OD

Measured: normalized growth

Cc1onc(-c2ccccc2)c1-c1ccc(S(N)(=O)=O)cc1
inactive: locus YAL013W, strain DEP1, stronger effect = lower value 0.995 | locus YAL021C, strain ccr4, stronger effect = lower value 1 | locus YAL026C, strain drs2, stronger effect = lower value 1.02 | locus YAL030W, strain snc1, stronger effect = lower value 1 | locus YBL061C, strain skt5, stronger effect = lower value 1 | locus YBR009C, strain hhf1, stronger effect = lower value 1.01 | locus YBR021W, strain FUR4, stronger effect = lower value 1 | locus YBR023C, strain chs3, stronger effect = lower value 1 | locus YBR171W, strain sec66, stronger effect = lower value 0.984 | locus YBR229C, strain ROT2, stronger effect = lower value 0.999 | locus YBR231C, strain swc5, stronger effect = lower value 1 | locus YBR279W, strain paf1, stronger effect = lower value 1 | locus YCL011C, strain gbp2, stronger effect = lower value 0.989 | locus YCL016C, strain dcc1, stronger effect = lower value 1.02 | locus YCL029C, strain bik1, stronger effect = lower value 0.995 | locus YCL061C, strain MRC1, stronger effect = lower value 0.993 | locus YCL069W, strain vba3, stronger effect = lower value 0.995 | locus YCR088W, strain abp1, stronger effect = lower value 0.996 | locus YDL005C, strain med2, stronger effect = lower value 0.996 | locus YDL035C, strain GPR1, stronger effect = lower value 1 | locus YDL040C, strain nat1, stronger effect = lower value 1 | locus YDL074C, strain BRE1, stronger effect = lower value 0.999 | locus YDL101C, strain DUN1, stronger effect = lower value 1 | locus YDL134C, strain PPH21, stronger effect = lower value 1.01 | locus YDL185W, strain tfp1, stronger effect = lower value 0.988 | locus YDL192W, strain arf1, stronger effect = lower value 0.997 | locus YDR001C, strain nth1, stronger effect = lower value 1.01 | locus YDR069C, strain doa4, stronger effect = lower value 1 | locus YDR101C, strain arx1, stronger effect = lower value 0.997 | locus YDR137W, strain rgp1, stronger effect = lower value 1.01 | locus YDR150W, strain NUM1, stronger effect = lower value 1.02 | locus YDR159W, strain sac3, stronger effect = lower value 1.01 | locus YDR162C, strain NBP2, stronger effect = lower value 0.993 | locus YDR195W, strain ref2 0.963 | locus YDR297W, strain sur2, stronger effect = lower value 1 | locus YDR318W, strain mcm21, stronger effect = lower value 0.998 | locus YDR334W, strain swr1, stronger effect = lower value 1.02 | locus YDR335W, strain msn5, stronger effect = lower value 0.997 | locus YDR388W, stronger effect = lower value 0.997 | locus YDR392W, strain spt3, stronger effect = lower value 1.01 | locus YDR502C, strain sam2, stronger effect = lower value 0.99 | locus YEL003W, strain gim4, stronger effect = lower value 1 | locus YEL037C, strain rad23, stronger effect = lower value 1 | locus YEL061C, strain CIN8 (second series), stronger effect = lower value 1.02 | locus YEL061C, strain CIN8, stronger effect = lower value 0.992 | locus YER015W, strain faa2, stronger effect = lower value 0.997 | locus YER016W, strain bim1, stronger effect = lower value 1.01 | locus YER110C, stronger effect = lower value 0.997 | locus YER111C, strain swi4, stronger effect = lower value 0.996 | locus YER155C, strain BEM2 (second series), stronger effect = lower value 1.01 | locus YER155C, strain BEM2, stronger effect = lower value 0.988 | locus YER167W, strain BCK2, stronger effect = lower value 1 | locus YFR010W, strain ubp6, stronger effect = lower value 0.999 | locus YGL078C, strain dbp3, stronger effect = lower value 0.995 | locus YGL086W, strain mad1, stronger effect = lower value 0.988 | locus YGL167C, strain pmr1, stronger effect = lower value 1.02 | locus YGL173C, strain kem1, stronger effect = lower value 1.01 | locus YGL227W, strain vid30, stronger effect = lower value 0.991 | locus YGL240W, strain doc1, stronger effect = lower value 1.01 | locus YGL248W, strain PDE1, stronger effect = lower value 1 | locus YGL253W, strain hxk2, stronger effect = lower value 0.999 | locus YGR078C, strain PAC10, stronger effect = lower value 0.989 | locus YGR135W, strain pre9, stronger effect = lower value 0.995 | locus YGR229C, strain SMI1, stronger effect = lower value 0.994 | locus YGR252W, strain gcn5, stronger effect = lower value 0.985 | locus YHR013C, strain ard1, stronger effect = lower value 1.01 | locus YHR027C, strain rpn1, stronger effect = lower value 1 | locus YHR030C, strain SLT2, stronger effect = lower value 1.01 | locus YHR079C, strain IRE1 (second series), stronger effect = lower value 0.998 | locus YHR094C, strain hxt1, stronger effect = lower value 0.995 | locus YHR129C, strain ARP1, stronger effect = lower value 1 | locus YHR142W, strain chs7, stronger effect = lower value 0.989 | locus YHR200W, strain rpn10, stronger effect = lower value 1 | locus YIL066C, strain RNR3, stronger effect = lower value 0.983 | locus YIL073C, strain SPO22, stronger effect = lower value 1.03 | locus YIL125W, strain kgd1, stronger effect = lower value 0.99 | locus YIR030C, strain dcg1, stronger effect = lower value 1 | locus YJL092W, strain hpr5, stronger effect = lower value 0.995 | locus YJL095W, strain BCK1 (second series), stronger effect = lower value 1.01 | locus YJL095W, strain BCK1, stronger effect = lower value 1.02 | locus YJL115W, strain asf1, stronger effect = lower value 0.998 | locus YJL129C, strain trk1, stronger effect = lower value 0.972 | locus YJL134W, strain LCB3, stronger effect = lower value 1 | locus YJL154C, strain vps35, stronger effect = lower value 1.01 | locus YJL164C, strain tpk1, stronger effect = lower value 1.01 | locus YJL166W, strain qcr8, stronger effect = lower value 1 | locus YJL168C, strain set2, stronger effect = lower value 0.998 | locus YJL187C, strain SWE1 (second series), stronger effect = lower value 1 | locus YJL187C, strain SWE1, stronger effect = lower value 0.996
